Data taken from PubChem BioAssay AID1159580 (chemical genetic matrix, 2015).
About 2,000 (36%) of roughly 5,500 compounds were called active. Not shown: some 18% with an inconclusive outcome. The list shows a part of the results. Values without a mark were called inactive. Rule as the data show it: active = normalized growth mostly below about 0.91 (no sharp cut-off); inconclusive = no clear call, values can overlap the other calls; inactive = mostly above about 0.92.

Experiment: chemical genetic growth profiling, strain panel (AID 1159580);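 also: tested at 20 µM; growth read once vehicle control cultures reached saturation at 30 °C; 1 = growth at the plate median or of vehicle wells; lower values mean less growth of the strain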
Settings: growth OD
[1] = S. cerevisiae deletion strains, locus YAL013W, strain DEP1, stronger effect = lower value
[2] = S. cerevisiae deletion strains, locus YBR229C, strain ROT2, stronger effect = lower value
[3] = S. cerevisiae deletion strains, locus YDL101C, strain DUN1, stronger effect = lower value
[4] = S. cerevisiae deletion strains, locus YDR150W, strain NUM1, stronger effect = lower value
[5] = S. cerevisiae deletion strains, locus YEL061C, strain CIN8, stronger effect = lower value
[6] = S. cerevisiae deletion strains, locus YGR078C, strain PAC10, stronger effect = lower value
[7] = S. cerevisiae deletion strains, locus YHR030C, strain SLT2, stronger effect = lower value
[8] = S. cerevisiae deletion strains, locus YHR087W, strain rtc3, stronger effect = lower value
[9] = S. cerevisiae deletion strains, locus YJL187C, strain SWE1, stronger effect = lower value
[10] = S. cerevisiae deletion strains, locus YJR043C, strain POL32, stronger effect = lower value
[11] = S. cerevisiae deletion strains, locus YJR075W, strain HOC1, stronger effect = lower value
[12] = S. cerevisiae deletion strains, locus YKL190W, strain CNB1, stronger effect = lower value
[13] = S. cerevisiae deletion strains, locus YLR039C, strain RIC1, stronger effect = lower value
[14] = S. cerevisiae deletion strains, locus YLR058C, strain SHM2 (second series), stronger effect = lower value
[15] = S. cerevisiae deletion strains, locus YLR085C, strain ARP6, stronger effect = lower value
[16] = S. cerevisiae deletion strains, locus YLR262C, strain YPT6, stronger effect = lower value
[17] = S. cerevisiae deletion strains, locus YML094W, strain GIM5, stronger effect = lower value
[18] = S. cerevisiae deletion strains, locus YMR219W, strain ESC1, stronger effect = lower value
[19] = S. cerevisiae deletion strains, locus YMR263W, strain SAP30, stronger effect = lower value
[20] = S. cerevisiae deletion strains, locus YNL153C, strain GIM3, stronger effect = lower value
[21] = S. cerevisiae deletion strains, locus YNL298W, strain CLA4 (second series), stronger effect = lower value
[22] = S. cerevisiae deletion strains, locus YNL322C, strain KRE1, stronger effect = lower value
[23] = S. cerevisiae deletion strains, locus YNR030W, strain Alg12, stronger effect = lower value
[24] = S. cerevisiae deletion strains, locus YPL055C, strain LGE1, stronger effect = lower value
[25] = S. cerevisiae deletion strains, locus YPL241C, strain CIN2, stronger effect = lower value
[26] = S. cerevisiae deletion strains, locus YPR135W, strain CTF4, stronger effect = lower value

Q: With `CC1=C(OS(=O)(=O)c2cc(C)c(Cl)cc2Cl)C(=O)CC1` as the compound, how does the normalized growth [1] read?
A: Its normalized growth is 0.993.

Q: What about the normalized growth [2] of the same compound?
A: The normalized growth was 0.956.

Q: What about the normalized growth [3] of the same compound?
A: Its normalized growth is 0.968.

Q: And the normalized growth [4]?
A: The normalized growth was 0.986.

Q: And the normalized growth [5]?
A: Its normalized growth is 1.

Q: And the normalized growth [6]?
A: Its normalized growth is 0.98.

Q: And the normalized growth (S. cerevisiae deletion strains, locus YGR229C, strain SMI1, stronger effect = lower value)?
A: The normalized growth was 0.968.

Q: What about the normalized growth [7] of the same compound?
A: The normalized growth was 0.85.

Q: And the normalized growth [8]?
A: The normalized growth was 0.974.

Q: And the normalized growth [9]?
A: Its normalized growth is 0.986.

Q: And the normalized growth [10]?
A: Its normalized growth is 0.991.

Q: And the normalized growth [11]?
A: The normalized growth was 0.984.

Q: What about the normalized growth [12] of the same compound?
A: The normalized growth was 0.976.

Q: And the normalized growth [13]?
A: The normalized growth was 0.849.

Q: What about the normalized growth [14] of the same compound?
A: The normalized growth was 0.968.

Q: What about the normalized growth [15] of the same compound?
A: The normalized growth was 0.955.

Q: What about the normalized growth [16] of the same compound?
A: Its normalized growth is 0.866.

Q: What about the normalized growth [17] of the same compound?
A: The normalized growth was 1.

Q: And the normalized growth [18]?
A: The normalized growth was 0.985.

Q: And the normalized growth [19]?
A: Its normalized growth is 0.977.

Q: What about the normalized growth [20] of the same compound?
A: The normalized growth was 0.971.

Q: What about the normalized growth [21] of the same compound?
A: The normalized growth was 0.914.

Q: What about the normalized growth [22] of the same compound?
A: Its normalized growth is 0.97.

Q: And the normalized growth [23]?
A: The normalized growth was 0.968.

Q: And the normalized growth (S. cerevisiae deletion strains, locus YOL006C, strain TOP1, stronger effect = lower value)?
A: The normalized growth was 0.897.

Q: And the normalized growth [24]?
A: The normalized growth was 1.24 [resistant] (active).

Q: What about the normalized growth [25] of the same compound?
A: Its normalized growth is 0.98.

Q: What about the normalized growth [26] of the same compound?
A: Its normalized growth is 0.87.

Q: For `COc1ccccc1N1CCN(S(=O)(=O)c2cc(C)c(Cl)cc2C)CC1`, which normalized growth [1] is on record?
A: Its normalized growth is 0.985.

Q: And the normalized growth [2]?
A: Its normalized growth is 0.991.

Q: And the normalized growth [3]?
A: Its normalized growth is 0.957.

Q: And the normalized growth [4]?
A: The normalized growth was 0.958.

Q: And the normalized growth [5]?
A: The normalized growth was 0.994.

Q: And the normalized growth [6]?
A: The normalized growth was 0.97.

Q: What about the normalized growth [7] of the same compound?
A: The normalized growth was 1.01.

Q: What about the normalized growth [8] of the same compound?
A: The normalized growth was 0.959.

Q: What about the normalized growth [9] of the same compound?
A: The normalized growth was 0.991.

Q: What about the normalized growth [10] of the same compound?
A: Its normalized growth is 1.

Q: What about the normalized growth [11] of the same compound?
A: Its normalized growth is 0.989.

Q: What about the normalized growth [12] of the same compound?
A: Its normalized growth is 0.987.

Q: And the normalized growth [13]?
A: Its normalized growth is 0.981.

Q: What about the normalized growth [14] of the same compound?
A: The normalized growth was 0.988.

Q: What about the normalized growth [15] of the same compound?
A: The normalized growth was 1.01.

Q: And the normalized growth [16]?
A: Its normalized growth is 0.976.

Q: And the normalized growth [17]?
A: The normalized growth was 0.958.

Q: What about the normalized growth [18] of the same compound?
A: The normalized growth was 1.

Q: And the normalized growth [19]?
A: The normalized growth was 1.

Q: What about the normalized growth [20] of the same compound?
A: Its normalized growth is 0.996.

Q: What about the normalized growth [21] of the same compound?
A: Its normalized growth is 0.982.

Q: What about the normalized growth [22] of the same compound?
A: The normalized growth was 0.994.

Q: And the normalized growth [23]?
A: The normalized growth was 0.982.

Q: And the normalized growth [24]?
A: Its normalized growth is 0.953.

Q: And the normalized growth [25]?
A: The normalized growth was 1.06.

Q: And the normalized growth [26]?
A: Its normalized growth is 0.874.

Q: What about the normalized growth (S. cerevisiae strains, strain wild type, stronger effect = lower value) of the same compound?
A: The normalized growth was 0.985.
